Experimental data as given in the supplement of paper PMC12067926.

Experiments:
Experiment in all cases: relative growth (AUC of 72 h growth curve relative to DMSO control, dAUC) (ratio); higher = more growth (less inhibition), active = hit call of the paper
Conditions in all cases: 20 µM;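 active = growth AUC significantly below the DMSO wells by Dunnett test; inactive = the rest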
[1] = system: Aeromonas 1 (Aeromonas sp. AE235)
Method in brief: (§1)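 Relative growth (dAUC) is the spline-integrated area under the growth curve divided by the mean of the DMSO-only control wells. Cultures were isolates from Icelandic stream sediments and Silwood Park soil, plus whole sediment communities, grown to carrying capacity in Luria–Bertani medium and diluted 1:100 into 96-well plates containing each chemical at 20 µM (1% DMSO). A600 was read hourly for 72 h on a plate reader, with brief shaking before each read, and values were averaged over three biological replicates.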

[2] = system: Aeromonas 2 (Aeromonas sobria)
Method in brief: as §1

[3] = system: Aeromonas 3 (Aeromonas popoffii)
Method in brief: as §1

[4] = system: Argrobacterium 1 (Agrobacterium sp.)
Method in brief: as §1

[5] = system: Arthrobacter 1 (Arthrobacter humicola)
Method in brief: as §1

[6] = system: Arthrobacter 2 (Arthrobacter humicola)
Method in brief: as §1

[7] = system: Arthrobacter 3 (Arthrobacter sp.)
Method in brief: as §1

[8] = system: Community 4
Method in brief: as §1

[9] = system: Community 6
Method in brief: as §1

[10] = system: Community 7
Method in brief: as §1

[11] = system: Community 8
Method in brief: as §1

[12] = system: Community 9
Method in brief: as §1

[13] = system: Flavobacterium 1 (Flavobacterium glaciei)
Method in brief: as §1

[14] = system: Flavobacterium 2 (Flavobacterium succinicans)
Method in brief: as §1

[15] = system: Hymenobacter 1 (Hymenobacter glaciei)
Method in brief: as §1

[16] = system: Microbacterium 1 (Microbacterium arborescens)
Method in brief: as §1

[17] = system: Neobacillus 1 (Neobacillus soli)
Method in brief: as §1

[18] = system: Oryzobacter 1 (Oryzobacter terrae)
Method in brief: as §1

[19] = system: Paenibacillus 1 (Paenibacillus castaneae)
Method in brief: as §1

Measured: relative growth

N#CC(CCc1ccc(Cl)cc1)(Cn1cncn1)c1ccccc1 (stereo not drawn)
active: [6] 0.555 | [7] 0.666
inactive: [1] 0.938 | [2] 0.936 | [3] 1.01 | [4] 0.968 | [5] 0.81 | [8] 0.946 | [9] 0.958 | [10] 0.96 | [11] 0.951 | [12] 0.939 | [13] 0.846 | [14] 0.856 | [15] 0.861 | [16] 0.909 | [17] 0.905 | [18] 1.02 | [19] 0.947

Oc1ccc(Cl)cc1Cc1cc(Cl)ccc1O
active: [1] 0.522 | [2] 0.00195 | [3] 0.275 | [5] 0.00578 | [6] 0.00499 | [7] 0.011 | [9] 0.496 | [11] 0.654 | [12] 0.327 | [13] 0.0108 | [14] 0.00242 | [15] 0.0173 | [17] 0.731 | [18] 0.00429 | [19] 0.00339
inactive: [4] 0.959 | [8] 0.664 | [10] 0.862 | [16] 0.869

CCN(CC)c1nc(C)cc(OP(=S)(OC)OC)n1
inactive: [1] 1 | [2] 0.982 | [3] 1.02 | [4] 1.04 | [5] 0.998 | [6] 0.924 | [7] 0.956 | [8] 1.01 | [9] 0.982 | [10] 0.988 | [11] 1.04 | [12] 1.04 | [13] 1.05 | [14] 0.995 | [15] 1 | [16] 1.03 | [17] 1.03 | [18] 1.06 | [19] 1.02

CC(Oc1ccc(Oc2ncc(C(F)(F)F)cc2Cl)cc1)C(=O)O (stereo not drawn)
inactive: [1] 0.952 | [2] 0.974 | [3] 0.959 | [4] 0.969 | [5] 1.08 | [6] 1.03 | [7] 1.08 | [8] 1.02 | [9] 0.947 | [10] 0.985 | [11] 1.04 | [12] 1.01 | [13] 0.929 | [14] 0.972 | [15] 1.05 | [16] 0.984 | [17] 0.973 | [18] 1.13 | [19] 0.966

COP(=O)(OC)OC=C(Cl)Cl
inactive: [1] 0.937 | [2] 0.977 | [3] 0.972 | [4] 0.977 | [5] 0.856 | [6] 0.86 | [7] 0.916 | [8] 0.961 | [9] 0.961 | [10] 1.09 | [11] 0.997 | [12] 0.964 | [13] 1.01 | [14] 0.965 | [15] 0.909 | [16] 0.975 | [17] 0.893 | [18] 0.94 | [19] 0.984

O=C(O)CNCP(=O)(O)O
inactive: [1] 0.998 | [2] 1 | [3] 1.03 | [4] 1.01 | [5] 0.952 | [6] 1.04 | [7] 1.04 | [8] 1.03 | [9] 1.07 | [10] 1.06 | [11] 1.04 | [12] 1.04 | [13] 0.964 | [14] 1.02 | [15] 1.11 | [16] 1.05 | [17] 1.04 | [18] 1.02 | [19] 0.969

CC1(C)[C@H](C(=O)O[C@H](C#N)c2cccc(Oc3ccccc3)c2)[C@@H]1C=C(Br)Br
inactive: [1] 1.05 | [2] 1.04 | [3] 1.09 | [4] 1.09 | [5] 1.16 | [6] 0.949 | [7] 0.946 | [8] 1.01 | [9] 1.06 | [10] 1.07 | [11] 1.06 | [12] 1.05 | [13] 1.08 | [14] 1.02 | [15] 1.06 | [16] 1.03 | [17] 1.1 | [18] 1.08 | [19] 0.958

CCOCn1c(-c2ccc(Cl)cc2)c(C#N)c(Br)c1C(F)(F)F
inactive: [1] 0.988 | [2] 0.989 | [3] 1.01 | [4] 0.978 | [5] 1.14 | [6] 0.829 | [7] 0.987 | [8] 1.07 | [9] 0.99 | [10] 1.06 | [11] 1.05 | [12] 1.03 | [13] 1.03 | [14] 0.988 | [15] 0.993 | [16] 0.996 | [17] 0.979 | [18] 1 | [19] 0.978

ClC1C(Cl)C(Cl)C(Cl)C(Cl)C1Cl (stereo not drawn)
inactive: [1] 1.02 | [2] 0.964 | [3] 0.994 | [4] 1 | [5] 1.04 | [6] 0.837 | [7] 0.909 | [8] 0.976 | [9] 0.931 | [10] 1.03 | [11] 0.993 | [12] 0.963 | [13] 0.862 | [14] 0.932 | [15] 0.999 | [16] 1.01 | [17] 0.941 | [18] 1.13 | [19] 0.961

CCCC1COC(Cn2cncn2)(c2ccc(Cl)cc2Cl)O1 (stereo not drawn)
inactive: [1] 0.966 | [2] 0.949 | [3] 0.971 | [4] 0.999 | [5] 0.991 | [6] 0.797 | [7] 0.751 | [8] 0.89 | [9] 0.917 | [10] 1.08 | [11] 1 | [12] 0.862 | [13] 0.937 | [14] 0.856 | [15] 0.937 | [16] 1.01 | [17] 0.88 | [18] 1.1 | [19] 0.935

CCNC(=O)NC(=O)/C(C#N)=N/OC
inactive: [1] 0.983 | [2] 0.967 | [3] 0.988 | [4] 1.01 | [5] 0.901 | [6] 0.894 | [7] 0.975 | [8] 0.963 | [9] 1 | [10] 1.13 | [11] 1.02 | [12] 0.993 | [13] 1.01 | [14] 0.994 | [15] 1.02 | [16] 0.986 | [17] 0.997 | [18] 0.977 | [19] 0.994

COc1cc(OC)nc(NC(=O)NS(=O)(=O)c2ncccc2C(=O)N(C)C)n1
inactive: [1] 1.06 | [2] 1.01 | [3] 1.03 | [4] 0.995 | [5] 0.976 | [6] 1.11 | [7] 1.05 | [8] 1.08 | [9] 1.06 | [10] 1.02 | [11] 1.07 | [12] 1.08 | [13] 1.12 | [14] 1.08 | [15] 1.16 | [16] 1.04 | [17] 1.1 | [18] 0.98 | [19] 1.08

CNC(=O)/C=C(\C)OP(=O)(OC)OC
inactive: [1] 0.951 | [2] 0.972 | [3] 0.995 | [4] 0.984 | [5] 0.943 | [6] 0.906 | [7] 0.94 | [8] 0.942 | [9] 0.973 | [10] 1.14 | [11] 0.954 | [12] 0.956 | [13] 0.897 | [14] 0.954 | [15] 0.933 | [16] 0.986 | [17] 0.937 | [18] 1.11 | [19] 0.944

COC(=O)NC(=S)Nc1ccccc1NC(=S)NC(=O)OC
inactive: [1] 0.978 | [2] 0.978 | [3] 0.998 | [4] 1.02 | [5] 0.923 | [6] 0.973 | [7] 1.07 | [8] 0.943 | [9] 0.97 | [10] 1.03 | [11] 0.993 | [12] 1.05 | [13] 1.08 | [14] 0.993 | [15] 0.952 | [16] 1 | [17] 1.01 | [18] 0.947 | [19] 0.934

CC1(C)C(C(=O)OC(C#N)c2cccc(Oc3ccccc3)c2)C1(C)C (stereo not drawn)
inactive: [1] 0.986 | [2] 0.989 | [3] 1.08 | [4] 1.09 | [5] 1.1 | [6] 0.685 | [7] 0.704 | [8] 1 | [9] 1.03 | [10] 1.09 | [11] 1.02 | [12] 1.05 | [13] 0.939 | [14] 0.946 | [15] 1.02 | [16] 1.03 | [17] 0.932 | [18] 1.14 | [19] 0.918

CCC(CC)Nc1c([N+](=O)[O-])cc(C)c(C)c1[N+](=O)[O-]
inactive: [1] 0.951 | [2] 0.973 | [3] 0.997 | [4] 0.993 | [5] 0.901 | [6] 0.884 | [7] 1.02 | [8] 0.88 | [9] 0.917 | [10] 1.03 | [11] 1.02 | [12] 0.884 | [13] 1.03 | [14] 0.957 | [15] 0.926 | [16] 1.04 | [17] 0.918 | [18] 1.1 | [19] 0.933

O=[N+]([O-])c1cc(C(F)(F)F)c(Cl)c([N+](=O)[O-])c1Nc1ncc(C(F)(F)F)cc1Cl
inactive: [1] 1.04 | [10] 0.794 | [11] 0.921 | [16] 0.928
active: [2] 0.00203 | [3] 0.00448 | [4] 0.0123 | [5] 0.035 | [6] 0.0116 | [7] 0.0138 | [8] 0.614 | [9] 0.498 | [12] 0.34 | [13] 0.0154 | [14] 0.00437 | [15] 0.0968 | [17] 0.169 | [18] 0.00855 | [19] 0.00404
